Data taken from PubChem BioAssay (NCATS).
Results filed as inconclusive are left out. The source made the active and inactive calls. Unless noted, calls come from the whole dose curve; as a rule, active = well fitted curve in the direction sought with a large enough effect; inconclusive = small, poorly fitted or top-dose-only effect, or another doubt; inactive = no such curve, though single readings can be large; an effect the other way counts as inactive or inconclusive.

Tests used:
[1] = target: Luciferin 4-monooxygenase (Photinus pyralis) (UniProt P08659); assay: Biochemical firefly luciferase enzyme assay for NPC (AID 624030);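 note: purified P. pyralis luciferase at 10 nM with luciferin and ATP substrate; 0% = DMSO and -100% = full luciferase inhibition by PTC124 control; nearly all actives have a fitted effect of over 70% in size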
Luciferin 4-monooxygenase (Photinus pyralis), sequence (P08659 whole entry, looked up): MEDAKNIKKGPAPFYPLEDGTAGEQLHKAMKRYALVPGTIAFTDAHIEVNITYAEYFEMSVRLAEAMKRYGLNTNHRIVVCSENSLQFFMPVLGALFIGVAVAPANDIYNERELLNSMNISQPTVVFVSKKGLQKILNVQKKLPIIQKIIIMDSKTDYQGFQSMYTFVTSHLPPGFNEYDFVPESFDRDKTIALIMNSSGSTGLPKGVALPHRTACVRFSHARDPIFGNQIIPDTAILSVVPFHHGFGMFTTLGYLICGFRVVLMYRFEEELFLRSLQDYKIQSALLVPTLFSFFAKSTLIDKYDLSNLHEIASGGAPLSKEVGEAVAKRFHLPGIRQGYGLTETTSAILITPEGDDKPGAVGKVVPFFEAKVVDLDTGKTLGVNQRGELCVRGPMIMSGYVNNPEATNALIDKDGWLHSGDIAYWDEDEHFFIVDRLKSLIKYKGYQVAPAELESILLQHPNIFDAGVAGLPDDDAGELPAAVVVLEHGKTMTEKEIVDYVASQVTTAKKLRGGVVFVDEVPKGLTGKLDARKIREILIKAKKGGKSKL
Summary of the method: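 Counter-screen for direct inhibition of the luciferase enzyme by approved-drug library compounds, run at 10 nM enzyme in 50 mM Tris acetate (final). Luminescence was read within 5 min of enzyme-buffer addition and normalized to PTC124 versus DMSO (0%).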

[2] = tested on: 7G8; assay: qHTS profiling for inhibitors of Plasmodium falciparum proliferation (AID 504749); note: nearly all actives have a fitted effect of over 60% in size; note: potency is the fitted concentration of half-maximal effect; conditions: P. falciparum in erythrocytes, SYBR Green DNA, 72 h; series mostly up to 12.8 µM
Summary of the method: (§1)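 Parasite proliferation within erythrocytes, 72 h exposure. Endpoint: SYBR Green I fluorescence after overnight lysis at room temperature. Controls: 0.29 uM artemisinin, DMSO.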

[3] = tested on: AA1029; assay: as above; conditions: P. falciparum in erythrocytes, SYBR Green DNA, 72 h; series mostly up to 28.7 µM
Summary of the method: as §1

[4] = tested on: CP191; assay: as above; conditions: P. falciparum in erythrocytes, SYBR Green DNA, 72 h; series mostly up to 28.7 µM
Summary of the method: as §1

[5] = tested on: CP237; assay: as above; conditions: P. falciparum in erythrocytes, SYBR Green DNA, 72 h; series mostly up to 28.7 µM
Summary of the method: as §1

[6] = tested on: CP291; assay: as above; conditions: P. falciparum in erythrocytes, SYBR Green DNA, 72 h; series mostly up to 28.7 µM
Summary of the method: as §1

[7] = tested on: CP297; assay: as above; conditions: P. falciparum in erythrocytes, SYBR Green DNA, 72 h; series mostly up to 28.7 µM
Summary of the method: as §1

[8] = tested on: CP315; assay: as above; conditions: P. falciparum in erythrocytes, SYBR Green DNA, 72 h; series mostly up to 28.7 µM
Summary of the method: as §1

[9] = tested on: CP335; assay: as above; conditions: P. falciparum in erythrocytes, SYBR Green DNA, 72 h; series mostly up to 12.8 µM
Summary of the method: as §1

[10] = tested on: DIV17; assay: as above; conditions: P. falciparum in erythrocytes, SYBR Green DNA, 72 h; series mostly up to 28.7 µM
Summary of the method: as §1

[11] = tested on: GB4; assay: as above; conditions: P. falciparum in erythrocytes, SYBR Green DNA, 72 h; series mostly up to 28.7 µM
Summary of the method: as §1

[12] = tested on: JCK; assay: as above; conditions: P. falciparum in erythrocytes, SYBR Green DNA, 72 h; series mostly up to 28.7 µM
Summary of the method: as §1

[13] = tested on: N140; assay: as above; conditions: P. falciparum in erythrocytes, SYBR Green DNA, 72 h; series mostly up to 28.7 µM
Summary of the method: as §1

[14] = tested on: TAB113; assay: as above; conditions: P. falciparum in erythrocytes, SYBR Green DNA, 72 h; series mostly up to 28.7 µM
Summary of the method: as §1

[15] = tested on: TAB165; assay: as above; conditions: P. falciparum in erythrocytes, SYBR Green DNA, 72 h; series mostly up to 28.7 µM
Summary of the method: as §1

[16] = target: 3',5'-cyclic-AMP phosphodiesterase 4B (Homo sapiens) (UniProt Q07343); assay: qHTS Assay for Inhibitors of PDE-IV (AID 607; active = well fitted activation curve with a large enough effect in the main read-out, with a control signal flat, not every such curve was filed as active; note: % of control where 0% means no effect)
3',5'-cyclic-AMP phosphodiesterase 4B (Homo sapiens), sequence (Q07343 whole entry, looked up): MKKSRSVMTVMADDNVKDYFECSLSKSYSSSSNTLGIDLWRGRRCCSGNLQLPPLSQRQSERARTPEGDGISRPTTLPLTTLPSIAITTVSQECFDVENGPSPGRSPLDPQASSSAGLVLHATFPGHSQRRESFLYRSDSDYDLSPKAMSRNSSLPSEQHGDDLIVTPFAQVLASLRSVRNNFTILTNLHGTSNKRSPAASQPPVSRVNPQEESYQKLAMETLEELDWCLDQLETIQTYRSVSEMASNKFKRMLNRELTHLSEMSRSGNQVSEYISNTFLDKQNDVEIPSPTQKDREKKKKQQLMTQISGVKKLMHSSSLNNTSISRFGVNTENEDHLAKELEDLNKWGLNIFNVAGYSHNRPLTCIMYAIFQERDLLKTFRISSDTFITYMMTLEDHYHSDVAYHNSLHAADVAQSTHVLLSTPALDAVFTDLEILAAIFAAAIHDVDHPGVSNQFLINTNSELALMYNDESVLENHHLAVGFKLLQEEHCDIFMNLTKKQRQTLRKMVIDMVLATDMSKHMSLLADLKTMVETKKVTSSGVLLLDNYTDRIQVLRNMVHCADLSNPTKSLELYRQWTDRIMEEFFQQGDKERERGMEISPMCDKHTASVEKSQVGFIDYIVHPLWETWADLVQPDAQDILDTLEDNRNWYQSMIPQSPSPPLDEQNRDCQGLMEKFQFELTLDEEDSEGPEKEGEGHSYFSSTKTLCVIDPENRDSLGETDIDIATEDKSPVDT
Summary of the method: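 The readout is membrane depolarisation from a cAMP-sensing CNG channel, detected with a potential dye at ex 535/em 590. Cells were HEK293-derived (endogenous PDE-IV) at 1000 cells/well, titrated up to 22.9 uM final.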

[17] = target: Cytochrome P450 2C9 (Homo sapiens) (UniProt P11712); assay: qHTS Assay for Inhibitors and Substrates of Cytochrome P450 2C9 (AID 883); note: nearly all actives have a fitted effect of over 60% in size; note: potency is the fitted concentration of half-maximal effect
Cytochrome P450 2C9 (Homo sapiens), sequence (P11712 whole entry, looked up): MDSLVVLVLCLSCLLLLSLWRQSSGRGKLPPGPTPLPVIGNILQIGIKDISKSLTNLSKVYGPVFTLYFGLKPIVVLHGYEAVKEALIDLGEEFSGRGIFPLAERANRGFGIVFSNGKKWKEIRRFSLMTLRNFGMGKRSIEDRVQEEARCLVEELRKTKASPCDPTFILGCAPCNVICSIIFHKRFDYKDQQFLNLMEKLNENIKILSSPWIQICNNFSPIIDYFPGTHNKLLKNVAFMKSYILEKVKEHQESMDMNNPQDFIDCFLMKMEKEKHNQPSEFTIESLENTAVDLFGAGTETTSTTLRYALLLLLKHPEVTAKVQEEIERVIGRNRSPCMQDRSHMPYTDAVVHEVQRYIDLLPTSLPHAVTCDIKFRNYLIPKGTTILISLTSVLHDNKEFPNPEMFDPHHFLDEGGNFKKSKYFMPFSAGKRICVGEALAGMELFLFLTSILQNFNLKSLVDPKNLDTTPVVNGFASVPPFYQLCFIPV
Summary of the method: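 Human CYP2C9 (10nM) hydroxylated Luciferin-H (100uM, at its KM) to luciferin in 25mM KPO4. Compound was preincubated 10 min at 37C, then NADPH regeneration started a 60 min reaction at 37C. Luminescence was read after detection reagent, normalized to 57uM sulphaphenazole.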

[18] = target: Cytochrome P450 2D6 (Homo sapiens) (UniProt P10635); assay: qHTS Assay for Inhibitors and Substrates of Cytochrome P450 2D6 (AID 891); note: nearly all actives have a fitted effect of over 60% in size; note: potency is the fitted concentration of half-maximal effect
Cytochrome P450 2D6 (Homo sapiens), sequence (P10635 whole entry, looked up): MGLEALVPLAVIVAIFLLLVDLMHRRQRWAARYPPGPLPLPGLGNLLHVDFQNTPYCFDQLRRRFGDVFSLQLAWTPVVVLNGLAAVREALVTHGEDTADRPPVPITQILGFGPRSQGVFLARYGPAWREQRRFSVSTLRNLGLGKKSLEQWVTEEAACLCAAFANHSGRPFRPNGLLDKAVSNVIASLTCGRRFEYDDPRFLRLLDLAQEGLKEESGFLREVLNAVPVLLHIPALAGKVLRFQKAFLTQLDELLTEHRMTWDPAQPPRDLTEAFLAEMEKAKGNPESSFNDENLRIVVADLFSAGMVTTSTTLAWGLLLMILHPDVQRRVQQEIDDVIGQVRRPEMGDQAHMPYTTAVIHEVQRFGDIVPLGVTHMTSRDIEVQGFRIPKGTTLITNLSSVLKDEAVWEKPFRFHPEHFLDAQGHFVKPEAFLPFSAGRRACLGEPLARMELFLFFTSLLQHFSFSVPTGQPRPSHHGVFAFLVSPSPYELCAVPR
Summary of the method: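 Human CYP2D6 (5 nM) with 30 uM Luciferin-ME EGE (at Km) in 100 mM KPO4, compound preincubated 10 min, then NADPH regeneration system for 60 min at room temperature. Luciferin read by luminescence; normalized to 1.43 uM quinidine.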

[19] = target: Cytochrome P450 2C19 (Homo sapiens) (UniProt P33261); assay: qHTS Assay for Inhibitors and Substrates of Cytochrome P450 2C19 (AID 899); note: nearly all actives have a fitted effect of over 60% in size; note: potency is the fitted concentration of half-maximal effect
Cytochrome P450 2C19 (Homo sapiens), sequence (P33261 whole entry, looked up): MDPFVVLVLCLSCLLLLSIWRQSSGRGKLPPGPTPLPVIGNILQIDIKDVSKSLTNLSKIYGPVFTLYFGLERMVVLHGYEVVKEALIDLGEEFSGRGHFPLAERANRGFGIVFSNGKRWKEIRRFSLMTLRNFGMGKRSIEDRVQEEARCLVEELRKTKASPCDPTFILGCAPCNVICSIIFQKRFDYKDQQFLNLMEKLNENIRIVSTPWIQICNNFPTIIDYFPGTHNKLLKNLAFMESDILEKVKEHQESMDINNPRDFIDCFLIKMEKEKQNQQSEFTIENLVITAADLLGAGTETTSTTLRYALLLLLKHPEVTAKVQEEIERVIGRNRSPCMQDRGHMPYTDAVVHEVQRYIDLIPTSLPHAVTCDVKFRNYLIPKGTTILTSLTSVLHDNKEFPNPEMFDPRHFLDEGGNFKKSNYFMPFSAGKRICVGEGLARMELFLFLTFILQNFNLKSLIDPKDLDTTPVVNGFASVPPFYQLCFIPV
Summary of the method: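 Human CYP2C19 (5nM) with Luciferin-H EGE at 10uM (its KM) in 50mM KPO4 was preincubated with compound for 10 min at 37C. NADPH regeneration started a 60 min 37C reaction. Luciferin was read by luminescence, normalized to 57uM ketoconazole.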

[20] = target: Androgen receptor (Homo sapiens) (UniProt P10275); assay: qHTS assay for small molecule agonists of androgen receptor signaling (AID 588515; active = well fitted curve in the direction sought with a large enough effect in the signal ratio, with a control signal flat; the % refers to the signal ratio; note: % is set by controls: 0 for no effect and ±100 for the full control effect); conditions: AR-UAS-bla HEK293, beta-lactamase ratio, agonist 16 h; stronger effect = higher value
Androgen receptor (Homo sapiens), sequence (P10275 whole entry, looked up): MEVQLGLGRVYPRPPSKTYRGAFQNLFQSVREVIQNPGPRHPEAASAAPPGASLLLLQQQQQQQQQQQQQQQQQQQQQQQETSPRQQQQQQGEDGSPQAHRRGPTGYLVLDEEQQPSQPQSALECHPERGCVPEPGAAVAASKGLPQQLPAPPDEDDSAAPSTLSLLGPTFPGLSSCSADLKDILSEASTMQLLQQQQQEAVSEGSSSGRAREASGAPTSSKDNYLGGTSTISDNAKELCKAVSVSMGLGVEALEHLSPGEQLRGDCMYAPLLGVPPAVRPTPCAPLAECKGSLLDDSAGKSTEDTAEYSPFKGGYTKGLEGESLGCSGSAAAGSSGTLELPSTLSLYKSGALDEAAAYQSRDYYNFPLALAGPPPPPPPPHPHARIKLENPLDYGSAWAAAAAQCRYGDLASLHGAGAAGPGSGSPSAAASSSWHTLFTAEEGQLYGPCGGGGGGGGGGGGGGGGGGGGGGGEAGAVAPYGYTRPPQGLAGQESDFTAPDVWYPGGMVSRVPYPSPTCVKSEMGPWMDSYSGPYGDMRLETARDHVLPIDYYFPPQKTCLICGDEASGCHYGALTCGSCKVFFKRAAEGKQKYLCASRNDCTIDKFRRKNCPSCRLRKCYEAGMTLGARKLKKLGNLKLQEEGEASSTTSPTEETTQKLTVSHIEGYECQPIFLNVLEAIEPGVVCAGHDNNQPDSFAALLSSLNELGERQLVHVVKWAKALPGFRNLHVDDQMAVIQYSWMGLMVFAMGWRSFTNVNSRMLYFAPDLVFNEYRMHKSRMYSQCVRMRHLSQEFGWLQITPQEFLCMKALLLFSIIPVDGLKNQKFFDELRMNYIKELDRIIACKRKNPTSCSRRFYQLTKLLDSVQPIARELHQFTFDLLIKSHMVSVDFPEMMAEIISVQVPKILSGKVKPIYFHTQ
Summary of the method: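 EC50 and efficacy came from Hill fits of titrations (up to 92 uM) normalized to 30 nM R1881 as 100% and DMSO as 0%. Compound exposure was 16 h at 37 C on AR-UAS-bla HEK293 cells, with a 405/460/530 nm CCF4 fluorescence read.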

C[C@@H]1O[C@H](O[C@@H]2C=C3CC[C@H]4[C@@H](CC[C@]5(C)[C@@H](c6ccc(=O)oc6)CC[C@]45O)[C@@]3(C)CC2)[C@@H](O)[C@H](O)[C@@H]1O
inactive: Potency [1] | Potency [2] | Potency [3] | Potency [4] | Potency [5] | Potency [6] | Potency [7] | Potency [8] | Potency [9] | Potency [10] | Potency [11] | Potency [12] | Potency [13] | Potency [14] | Potency [15]

c1cncc([C@H]2CCCCN2)c1
active: Potency [17] 7.94 µM | Potency [18] 12.6 µM | Potency [19] 5.01 µM
inactive: Potency [16]

CNc1ccc(C(=O)CC(O)CCC(C)C2OC(=O)CC(O)CC(=O)CC(O)CC(O)CC(O)CC(O)CC3(O)CC(O)C(C(=O)OC)C(CC(O[C@@H]4OC(C)C(O)C(N)C4O)/C=C/C=C/C=C/C=C/C=C/C=C/C=C/C2C)O3)cc1 (stereo partly specified)
inactive: Potency [1] | Potency [2] | Potency [3] | Potency [4] | Potency [5] | Potency [6] | Potency [7] | Potency [8] | Potency [9] | Potency [10] | Potency [11] | Potency [12] | Potency [13] | Potency [15]

O=C1C=C2C=C[C@H]3C[C@@]2(O1)[C@H]1CCCCN31
inactive: Potency [16] | Potency [17] | Potency [18] | Potency [19]

C[N+]1=Cc2cc3c(cc2CC1)OCO3
active: Potency [18] 15.8 µM
inactive: Potency [16] | Potency [17] | Potency [19]

CC([C@H](O)c1ccccc1)N(C)C (stereo partly specified)
inactive: Potency [1] | Potency [3] | Potency [4] | Potency [6] | Potency [7] | Potency [8] | Potency [9] | Potency [12] | Potency [13] | Potency [14] | Potency [15]
active: Potency [2] 11.2 µM

O=C(O)COc1cc(Cl)c(Cl)cc1Cl
inactive: activation [20] -1.88%

CCC(=O)Nc1ccc(Cl)c(Cl)c1
inactive: activation [20] 16.4%

CCS(=O)CCSP(=O)(OC)OC (stereo unspecified)
inactive: activation [20] 7.09%
